Screening results as filed in PubChem BioAssay.
In the library only some 5.7% were active in any assay of this set; here they are far more common.
TGFb inhibitor – qHTS for Inhibitors of TGF-b; 410,000 tested, 1.2% active; HepG2 CAGA-GFP TGF-b/SMAD3 reporter, GFP fluorescence, 18 h; TGF-beta stimulated, 500 pg/mL final; Potency, µM (doses to about 46.1 µM), without a hit: at the highest dose activity, negative = inhibition, actives largely listed as inhibitors; also: potency is read from the fitted curve at half-maximal effect; % is scaled to controls: 0 for no effect and ±100 for the full control effect; nearly all actives have a fitted effect of over 65% in size
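GFP signal (ex488/em500-530) from TGF-beta-stimulated HEPG2 CAGA-GFP cells, 500 pg/mL final, 18 h at 37 degrees C in DMEM plus 1% FBS, normalized to unstimulated and DMSO-stimulated controls.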
ATXN2 expr inh – Primary qHTS for Inhibitors of ATXN expression | 360,000 tested, 0.72% active | Potency, µM (titrated, usually from 57 µM), for the others: at the top dose activity change, negative = inhibition, hits mostly inhibitors | HEK-293 ATXN2-luciferase reporter, luminescence, 24 h; also: potency is read from the fitted curve at half-maximal effect; % is scaled to controls: 0 for no effect and ±100 for the full control effect; nearly all actives have a fitted effect of over 55% in size
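ATXN2-luciferase reporter cells (luciferase flanked by upstream and downstream ATXN2 gene portions) were treated 24 h at 37 °C with compounds at up to 57 uM. SteadyGlo luminescence gave expression; GF-AFC fluorescence gave viability.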
IL1B secr inh – qHTS for Inhibitors of Inflammasome Signaling: IL-1-beta AlphaLISA Primary Screen | 360,000 tested, 4.7% active | THP-1 LPS/ATP IL-1B secretion, AlphaLISA, 16 h; active compounds read low | activity change, % at 57.5 µM; in the data active = activity change below about -50%; inconclusive = mostly about -30% to -49%; also: % is scaled to controls: 0 for no effect and ±100 for the full control effect
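Secreted IL-1B measured by AlphaLISA bead assay after 16 h compound exposure of THP-1 cells; compounds (final up to 57.5 uM) added 1 h before LPS (250 ng/mL) and ATP (1.25 mM) stimulation; lower signal means less secretion.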
HepG2 tox – qHTS for Inhibitors of TGF-b: Cytotox Counterscreen | HepG2 CAGA-GFP viability, ATP luminescence, 18 h | Potency, µM (series often up to 46.1 µM), inactives show top-dose activity change, negative = cytotoxicity, hits mostly cytotoxic | 410,000 tested, 0.76% active | AID 588856, 2011; also: potency is read from the fitted curve at half-maximal effect
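CellTiter-Glo luminescence gave cytotoxicity after 18 hours at 37 degrees C. The cells were HepG2 CAGA-GFP in 1% FBS DMEM, stimulated with 500 pg/mL TGF-beta after compound addition. %Activity was normalised to no-cell wells (complete cell-killing) and DMSO (no toxicity), and curves were fitted and classified.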
S2 tox – Viability Counterscreen for Primary qHTS for Inhibitors of ATXN expression; 400,000 tested, 0.49% active; S2 cells (HEK-293 line with an ATXN2-luciferase reporter) viability, CellTiter-Fluor protease fluorescence, 24 h; Potency, µM (titrated, usually from 56.7 µM), hits mostly cytotoxic; AID 651635, 2014; also: potency is read from the fitted curve at half-maximal effect; nearly all actives have a fitted effect of over 40% in size
* = called active by the depositor; i = inactive; ? = inconclusive; / = no result given; ! = a repeat was not active. Unless noted, calls follow the shape of the dose curve; as a rule, active = well fitted curve in the direction sought with a large enough effect; inconclusive = small, poorly fitted or top-dose-only effect, or another doubt; inactive = no such curve, though single readings can be large; an effect the other way counts as inactive or inconclusive.

SMILES | TGFb inhibitor | ATXN2 expr inh | IL1B secr inh | HepG2 tox | S2 tox
CCc1ccccc1NC(=O)c1cnc2sc(N3CCCC3)nn2c1=O | -19% | / | / | -5% | /
CN(Cc1ccccc1)c1ccc2cc(S(=O)(=O)N3CCCCC3)ccc2n1 | -9% | 0% | / | -14% | i
COc1ccc(C(=O)N(Cc2ccco2)Cc2cccs2)c(OC)c1 | -2% | / | / | 4% | /
Cc1ccccc1Nc1nnc(-c2ccc(C)c(S(=O)(=O)NCC3CCCO3)c2)c2ccccc12 (stereo not drawn) | -19% | ? | / | -14% | ?
CC1CN(C(=O)c2cc(-c3ccc(Cl)s3)nc3ccccc23)CC(C)O1 (stereo not drawn) | -15% | -4% | -53* | -22% | i
Cc1occc1C(=O)N/N=C/C=C/c1ccccc1[N+](=O)[O-] | -12% | / | -62* | -10% | i
COc1ccccc1CNc1nc(Nc2ccccc2-n2cccn2)c2sccc2n1 | ? | 0% | -15 | -33% | 16µM*
Cc1cc(NC(=O)CSc2cn(CCNC(=O)c3ccc(Cl)cc3)c3ccccc23)no1 | -6% | 0% | ? | -30% | 19µM*
CN(C)CCCN(C(=O)c1ccc(C(=O)c2ccccc2)cc1)c1nc2c(F)cccc2s1 | ? | -9% | ? | -29% | i
CC(C)(C)CN1CCNC[C@H]1Cc1cccc2ccccc12 | -28% | -18% | ? | -65% | i
CCN(CC)CCCCNc1nc2cc(Cl)c(Cl)cc2nc1-c1ccc(-c2cccs2)s1 | / | 22µM* | / | / | /
CC(C)Cn1cnc2c(c(-c3ccccc3)c(-c3ccccc3)n2Cc2ccco2)c1=N | ? | -38% | -65* | 13µM* | ?
O=C1C=C(c2c(O)ccc3ccccc23)c2ccccc2C1=O | 2.8µM* | 16µM* | -117* | 13µM* | /
Cc1cccc(OCc2nc(C#N)c(N3CCCC3)o2)c1 | -4% | -8% | -55* | 5% | i
CCN(CC)CCCNC(=O)Cc1csc2nc(-c3ccc(Cl)cc3)cn12 | 3% | 13% | / | -24% | ?
Nc1ccc(-c2cnc(N)c(C(=O)c3cccnc3)n2)cn1 | 7.9µM* | ? | -91* | -19% | ?
CC(C)Oc1ccc(CNC(=O)CN2C(=O)CCn3nc(-c4cn(C)c5ccccc45)cc32)cc1 | ? | -15% | / | -26% | i
Cc1ccc(C(=O)/C=C/c2cn(CN3CCN(C)CC3)c3ccccc23)cc1 | ? | 51% | -55* | -87% | i
Cc1cccc(NC(=O)c2nc[nH]c2C(=O)NCCCCCNC(=O)OC(C)(C)C)c1 | ? | ? | -75* | -71% | /
CCOC(=O)c1noc2ncnc(Nc3ccc(C)c(F)c3)c12 | 0% | 2% | / | 7% | i
O=C(C1CCN(S(=O)(=O)c2cccs2)CC1)N1CCN(c2ccccc2O)CC1 | -1% | 6% | -27 | -5% | i
CCc1cccc(C)c1NC(=O)c1cc(S(=O)(=O)N2CCCCCC2)cn1C | 0% | -2% | / | 1% | i
O=C(NCc1nc2ccccc2[nH]1)c1c(F)c(F)c(F)c(F)c1F | 24% | 12% | -78* | 2% | i
Cc1cccc(C)c1NC(=O)CCCCCC1NC(=O)NC1C (stereo not drawn) | -3% | / | -55* | 24% | i
O=C(O)CCn1cc(/C=C\C(=O)c2ccc(Cl)cc2)c(-c2cccc(Br)c2)n1 | -13% | -15% | -93* | -32% | i
SMILES | TGFb inhibitor | ATXN2 expr inh | IL1B secr inh | HepG2 tox | S2 tox
Cc1[nH]n(-c2ccccc2)c(=O)c1/C=N/n1c(C)nc2ccccc2c1=O | 1% | -13% | 15 | -37% | i
CCC(C)Nc1ncnc2c1cnn2-c1ccc(F)cc1 (stereo not drawn) | -6% | 45% | / | 7% | i
COc1ccc(/C=N/Nc2ccc(C(=O)O)cc2)c(OC)c1OC | 0% | 51% | 46 | -5% | i
Cc1cc2c(c(-c3ccc(Cl)cc3)c1)OC(CNC(=O)Cc1c(C)noc1C)C2 (stereo not drawn) | / | / | / | / | i
C=C[C@@H]1c2cc(C)ccc2N(S(=O)(=O)c2ccc(C)cc2)[C@H](c2ccc(OC(C)=O)cc2)C1(C#N)C#N | ? | 25µM* | 13 | 6.3µM*! | ?
COc1cccc(C2CC(c3ccccc3Cl)n3nc(N)nc3N2)c1 (stereo not drawn) | -10% | 7% | -5 | 2% | i
